{"source": "PubChem BioAssay (EPA / NIEHS)", "note": "Several values for one entry are separate records, joined by “and”; a condition that tells them apart may be missing. Equal entries are not always repeated. Inconclusive results are not listed. The source holds several records for some structures; these can differ, active in one and inactive in another. Activity calls are given as the source filed them. The calls were made as follows: active = hit-call score of the fitted dose curve at least 0.9, where 1 is the maximum; inconclusive = response in the unintended direction; inactive = score below 0.9."}
{"target": "Cellular tumor antigen p53 (Homo sapiens) (UniProt P04637)", "sequence (P04637 whole entry, looked up, the tested form may be a part)": "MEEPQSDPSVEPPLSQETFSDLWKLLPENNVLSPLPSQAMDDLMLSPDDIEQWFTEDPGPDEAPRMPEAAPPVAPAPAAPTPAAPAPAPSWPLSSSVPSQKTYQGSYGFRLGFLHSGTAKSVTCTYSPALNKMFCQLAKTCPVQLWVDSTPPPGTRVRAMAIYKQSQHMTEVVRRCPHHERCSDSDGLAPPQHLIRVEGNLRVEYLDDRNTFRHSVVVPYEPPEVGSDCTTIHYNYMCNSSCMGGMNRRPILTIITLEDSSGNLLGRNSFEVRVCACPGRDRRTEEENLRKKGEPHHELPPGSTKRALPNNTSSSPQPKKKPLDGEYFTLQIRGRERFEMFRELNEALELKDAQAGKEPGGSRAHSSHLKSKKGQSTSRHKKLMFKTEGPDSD", "assay": "TOX21_p53_BLA_p5_ratio: Tox21 HCT-116 p53 Agonism Beta-lactamase Assay, Ratio, Phase 5 (AID 2283599)", "source_text": "TOX21_p53_BLA_p5 is a cell-based, single-readout assay that uses HCT116, a human intestinal cell line, […] in a 1536-well plate.TOX21_p53_BLA_p5_ratio is an assay readout measuring reporter gene via receptor activity and designed using inducible reporter (beta lactamase induction) detected with GAL4 b-lactamase reporter gene. The signal is derived from the ratio of cleaved (ch2) to uncleaved (ch1) reporter gene substrate used as the measure of target activity.Data from the assay component TOX21_p53_BLA_p5_ratio was analyzed into 1 assay endpoint. This assay endpoint, TOX21_p53_BLA_p5_ratio, was analyzed in the positive analysis fitting direction relative to DMSO as the negative control and baseline of activity. Using a type of inducible reporter, gain-of-signal activity can be used to understand changes in the reporter gene as they relate to the gene TP53. Furthermore, this assay endpoint can be referred to as a primary readout, because this assay has produced multiple assay endpoints and this ratio serves a reporter gene function to understand target activity. To generalize the intended target to other relatable targets, this assay endpoint is annotated to the DNA binding intended target family, where the subfamily is tumor suppressor.\nThawing Method: Place 14 mL of pre-warmed thaw medium into a 15 mL of conical tub. Remove the vial of cells to be thawed from liquid nitrogen and thaw rapidly by placing at 37C in a water bath with gentle agitation for 1-2 minutes. Decontaminate the vial by wiping with 70% ethanol before opening in a biological safety cabinet. Transfer the vial contents drop-wise into 14 mL of thaw medium in a sterile 15-mL conical tub. Centrifuge cells at 900 rpm for 4 minutes and resuspend in thaw medium. Transfer contents to the T75 tissue culture flask containing Thaw Medium and place flask in a humidified 37C/5% CO2 incubator. Switch to growth medium at first passage.Propagation Method: Aspirate medium, rinse once in DPBS, add 0.25% Trypsin/EDTA and swirl to coat the cell evenly. Add an equal volume of Growth Medium to inactivate Trypsin after 2-3 minutes incubation at 37C. Centrifuge cells at 900 rpm for 4 minutes and resuspend in growth medium. Cell should be passage or fed at least twice a week.Assay Protocol: Harvest cells from culture in growth medium and resuspend in assay medium. 2.2 Dispense 4000 cells/5 uL/well into 1536-well black/clear bottom plates using a Multidrop dispenser. After the cells were incubated at 37C for 5 hours, 23 nL of compounds dissolved in DMSO were transferred to the assay plate by a PinTool resulting in a 217-fold dilution. Incubate the plates for 16 hours at 37C, 5% CO2. Add 1 uL of 6X LiveBLAzer FRET B/G (CCF4-AM) Substrate Mixture to each well using a BioRAPTR dispenser and incubate the plates at room temperature for 2 hours. Measure fluorescence intensity at 460 and 530 nm emission and 405 nm excitation by an Envision detector. Data is expressed as the ratio of 460nm/530nm emissions. Add 4 uL of Cell-titer Glo to each well using BioRAPTR and incubate the plates at room temperature for 2 hours. Measure fluorescence intensity by a VewLux plate reader."}
{"smiles": "CC1=C(C(=O)Nc2ccccc2)SCCO1", "outcome": "inactive"}
{"smiles": "Oc1ccccc1-c1ccccc1", "outcome": "inactive"}
{"smiles": "COP(N)(=O)SC", "note": "(stereo not given)", "outcome": "inactive"}
{"smiles": "C#CCOS(=O)OC1CCCCC1Oc1ccc(C(C)(C)C)cc1", "note": "(stereo not given)", "outcome": "inactive"}
{"smiles": "COP(=S)(OC)Oc1nc(Cl)c(Cl)cc1Cl", "outcome": "inactive"}
{"smiles": "CCCCNC(=O)OCC#CI", "outcome": "inactive", "AC50": "78.1 µM (active)"}
{"smiles": "COC(=O)C=C(C)OP(=O)(OC)OC", "outcome": "inactive"}
{"smiles": "COC(=O)N(OC)c1ccccc1COc1ccn(-c2ccc(Cl)cc2)n1", "AC50": "1.9 µM (active)"}
{"smiles": "C=CC1(C)OC(=O)N(c2cc(Cl)cc(Cl)c2)C1=O", "note": "(stereo not given)", "outcome": "inactive"}
{"smiles": "O=C(O)c1nc(Cl)ccc1Cl", "outcome": "inactive"}
{"smiles": "N#CC(CCc1ccc(Cl)cc1)(Cn1cncn1)c1ccccc1", "note": "(stereo not given)", "outcome": "inactive"}
{"smiles": "CS/C(C)=N/OC(=O)N(C)SN(C)C(=O)O/N=C(\\C)SC", "outcome": "inactive"}
{"smiles": "N#Cc1cc(Br)c(O)c(Br)c1", "AC50": "57.3 µM (active) and 72.4 µM (active)"}
{"smiles": "CC(C)Oc1cc(-n2nc(C(C)(C)C)oc2=O)c(Cl)cc1Cl", "outcome": "inactive"}
{"smiles": "CCCCOC(=O)c1ccccc1C(=O)OCCCC", "outcome": "inactive"}
{"smiles": "CC1COC(Cn2cncn2)(c2ccc(Oc3ccc(Cl)cc3)cc2Cl)O1", "note": "(stereo not given)", "AC50": "66.3 µM (active)"}
{"smiles": "CNC(=O)ON=CC(C)(C)SC", "outcome": "inactive"}
{"smiles": "O=C(O)COc1nc(Cl)c(Cl)cc1Cl", "outcome": "inactive"}
{"smiles": "Cc1ccc(-c2c(Cl)nc(C#N)n2S(=O)(=O)N(C)C)cc1", "AC50": "20.1 µM (active)"}
{"smiles": "CC(C)(C)c1ccc(CSc2cnn(C(C)(C)C)c(=O)c2Cl)cc1", "outcome": "inactive"}
{"smiles": "Fc1ccc(Oc2ccnc3cc(Cl)cc(Cl)c23)cc1", "AC50": "88.9 µM (active)"}
{"smiles": "CNC(=S)S", "outcome": "inactive"}
{"smiles": "CCCCC(CC)COC(=O)c1ccccc1C(=O)OCC(CC)CCCC", "note": "(stereo not given)", "outcome": "inactive"}
{"smiles": "Cc1cc(Cl)ccc1OCC(=O)O", "outcome": "inactive"}
{"smiles": "CCCC1COC(Cn2cncn2)(c2ccc(Cl)cc2Cl)O1", "note": "(stereo not given)", "outcome": "inactive"}
{"smiles": "CCNc1nc(Cl)nc(NCC)n1", "outcome": "inactive"}
{"smiles": "CC(Oc1ccc(Cl)cc1Cl)C(=O)O", "note": "(stereo not given)", "outcome": "inactive"}
{"smiles": "C=CCC1=C(C)[C@@H](OC(=O)[C@@H]2[C@@H](C=C(C)C)C2(C)C)CC1=O", "outcome": "inactive"}
{"smiles": "C=CCC1=C(C)C(OC(=O)C2C(C=C(C)C)C2(C)C)CC1=O", "note": "(stereo not given)", "outcome": "inactive"}
{"smiles": "CON(C)C(=O)Nc1ccc(Cl)c(Cl)c1", "outcome": "inactive"}
{"smiles": "COC(=O)c1ccccc1C(=O)OC", "outcome": "inactive"}
{"smiles": "CO/C=C(/C(=O)OC)c1ccccc1Oc1cc(Oc2ccccc2C#N)ncn1", "outcome": "inactive"}
{"smiles": "CCON=C(CC)C1=C(O)CC(c2c(C)cc(C)cc2C)CC1=O", "note": "(stereo not given)", "outcome": "inactive"}
{"smiles": "CCCCNC(=O)n1c(NC(=O)OC)nc2ccccc21", "AC50": "20.5 µM (active) and 12.3 µM (active)"}
{"smiles": "OC(c1ccc(Cl)cc1)(c1cncnc1)c1ccccc1Cl", "note": "(stereo not given)", "outcome": "inactive"}
{"smiles": "CCOC(=O)CC(SP(=S)(OC)OC)C(=O)OCC", "note": "(stereo not given)", "outcome": "inactive"}
{"smiles": "COc1ccc(C(c2ccc(OC)cc2)C(Cl)(Cl)Cl)cc1", "outcome": "inactive"}
{"smiles": "COC(=O)C(C)Oc1ccc(Oc2ccc(Cl)cc2Cl)cc1", "note": "(stereo not given)", "outcome": "inactive"}
{"smiles": "O=C(Nc1ccccc1)Nc1ccnc(Cl)c1", "outcome": "inactive"}
